18 compounds from PubChem BioAssay (Tox21) can be followed below.

A short description of assay [1]: qHTS assay to identify small molecule antagonists of the estrogen related receptor (ERR) signaling pathway from Tox21 library - cell viability counter screen (AID 1224834). Note: nearly all actives have a fitted effect of over 30% in size. Note: potency is the fitted concentration of half-maximal effect. Put shortly:
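Seeded ERR cells were rested 6 h at 37 C/5% CO2 before compounds, positive and negative controls or DMSO were added. Incubation continued for 17.5 h, and viability was then quantified by CellTiter-Fluor fluorescence.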

Assay [2] concerns the target Luciferin 4-monooxygenase (Photinus pyralis) (UniProt P08659). The experiment in a line: qHTS assay to identify small molecule inhibitors of firefly luciferase (AID 1224835). Note: nearly all actives have a fitted effect of over 25% in size. Note: potency is the fitted concentration of half-maximal effect. Put shortly: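 Inhibition of purified Photinus luciferase is measured by luminescence. Substrate levels (D-luciferin, ATP) sit at their KM values. Each compound is tested in a concentration series.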

A short description of assay [3]: qHTS assay to identify small molecule agonists of the constitutive androstane receptor (CAR) signaling pathway - cell viability counter screen (AID 1224836). Note: nearly all actives have a fitted effect of over 45% in size. Note: potency is the fitted concentration of half-maximal effect. Put shortly: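 Multiplexed viability check: HepG2-CYP2B6-hCAR cells, 15-point compound dosing, 0.75 uM PK11195 final, 23 h at 37 C, CellTiter-Fluor fluorescence.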
A short description of assay [4]: qHTS assay to identify small molecule antagonists of the constitutive androstane receptor (CAR) signaling pathway - cell viability counter screen (AID 1224837). Note: nearly all actives have a fitted effect of over 45% in size. Note: potency is the fitted concentration of half-maximal effect. Put shortly: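 To flag cytotoxic false antagonists, HepG2 hCAR/CYP2B6-2.2kb cells were treated 23 hr with 15-concentration compound series and 50 nM CITCO at 37 C/5% CO2; CellTiter-Fluor fluorescence was the measured end point.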

Assay [5] concerns the target Nuclear receptor subfamily 1 group I member 3 (Homo sapiens) (UniProt Q14994). The experiment in a line: qHTS assay to identify small molecule antagonists of the constitutive androstane receptor (CAR) signaling pathway (AID 1224838).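 Note: HepG2 cells stably expressing hCAR with CYP2B6 luciferase reporter stimulated by CITCO; nearly all actives have a fitted effect of over 40% in size.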 Note: potency is the fitted concentration of half-maximal effect. An outline of the steps: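 Human hepatoma HepG2 cells expressing hCAR and a CYP2B6 promoter (2.2 kb) luciferase construct; compound titration (15 points) with 50 nM CITCO final, 24 h at 37 C/5% CO2; luminescence via ONE-Glo after 30 min at room temperature.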

The nature of assay [6]: qHTS assay to identify small molecule antagonists of the estrogen related receptor signaling pathway with the pleiotropic PPARgamma coactivator (PGC) from Tox21 10K library - cell viability counter screen (AID 1224840; active = well fitted cell-killing curve with a large enough effect in the repeat runs, not every such curve was filed as active; note: nearly all actives have a fitted effect of over 40% in size; note: potency is the fitted concentration of half-maximal effect). An outline of the steps: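 Seeded PGC/ERR cells (2,000/well, 6 h, 37 C/5% CO2) get compound by pin tool; 17.5 h incubation at 37 C; CellTiter-Fluor added, 30 min, fluorescence measured.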

Assay [7] addresses Thyrotropin receptor (Homo sapiens) (UniProt P16473). The assay is described as follows: qHTS assay to identify small molecule agonists of the thyroid stimulating hormone receptor (TSHR) signaling pathway (AID 1224843; calls by dose curve; note: nearly all actives have a fitted effect of over 45% in size; note: potency is the fitted concentration of half-maximal effect). An outline of the steps:
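A cell-based cAMP HTRF format was run in TSHR-transfected HEK293 cells, 800 per well. Treatment: 30 min, room temperature. Detection: 1 h with labelled cAMP and anti-cAMP cryptate. Concentration-response over 15 points, three replicates.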

Assay [8] can be described thus: qHTS assay to identify small molecule agonists of the estrogen related receptor signaling pathway with the pleiotropic PPARgamma coactivator (PGC) from Tox21 10K library (AID 1224842). Note: nearly all actives have a fitted effect of over 15% in size. Put shortly:
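Luminescence from One-Glo (30 min, room temperature) measured after PGC/ERR cells had 18 h at 37 C with pinned compound (23 nL in DMSO). Cells had been seeded at 2,000 per well and pre-incubated 6 h.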

For assay [9], the target named is Nuclear receptor subfamily 1 group I member 3 (Homo sapiens) (UniProt Q14994). The assay is described as follows: qHTS assay to identify small molecule agonists of the constitutive androstane receptor (CAR) signaling pathway (AID 1224839).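 For activation: HepG2 cells stably carrying human CAR and a CYP2B6 luciferase reporter; series mostly up to about 92 µM.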 Note: nearly all actives have a fitted effect of over 15% in size. Note: potency is the fitted concentration of half-maximal effect. An outline of the steps: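 Using human hepatoma HepG2 cells engineered with hCAR and a CYP2B6-2.2kb reporter, 15-concentration compound series were incubated 24 h alongside PK11195 at 0.75 uM final, with luminescence quantified afterwards.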

A short description of assay [10]: qHTS assay to identify small molecule antagonists of the estrogen related receptor signaling pathway with the pleiotropic PPARgamma coactivator (PGC) from Tox21 10K library (AID 1224841; call rule not given here; note: actives are mostly falling curves and most rising ones were filed inactive; nearly all actives have a fitted effect of over 50% in size; note: potency is the fitted concentration of half-maximal effect). Put shortly:
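Test chemicals dissolved in DMSO were applied to pre-incubated (6 h) PGC/ERR cells at 2,000 cells/well for an 18 h, 37 C treatment; reporter luminescence was then read using One-Glo.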

Inconclusive results are not listed. Values without a mark were called inactive. Calls of active or inactive are those of the source. Unless noted, calls come from the whole dose curve; as a rule, active = well fitted curve in the direction sought with a large enough effect in the repeat runs; inconclusive = weak or mixed curves; inactive = no such curve, though single readings can be large; an effect the other way counts as inactive or inconclusive.
% is set by controls: 0 for no effect and ±100 for the full control effect.

Sequence of Luciferin 4-monooxygenase (Photinus pyralis) (P08659 whole entry, looked up): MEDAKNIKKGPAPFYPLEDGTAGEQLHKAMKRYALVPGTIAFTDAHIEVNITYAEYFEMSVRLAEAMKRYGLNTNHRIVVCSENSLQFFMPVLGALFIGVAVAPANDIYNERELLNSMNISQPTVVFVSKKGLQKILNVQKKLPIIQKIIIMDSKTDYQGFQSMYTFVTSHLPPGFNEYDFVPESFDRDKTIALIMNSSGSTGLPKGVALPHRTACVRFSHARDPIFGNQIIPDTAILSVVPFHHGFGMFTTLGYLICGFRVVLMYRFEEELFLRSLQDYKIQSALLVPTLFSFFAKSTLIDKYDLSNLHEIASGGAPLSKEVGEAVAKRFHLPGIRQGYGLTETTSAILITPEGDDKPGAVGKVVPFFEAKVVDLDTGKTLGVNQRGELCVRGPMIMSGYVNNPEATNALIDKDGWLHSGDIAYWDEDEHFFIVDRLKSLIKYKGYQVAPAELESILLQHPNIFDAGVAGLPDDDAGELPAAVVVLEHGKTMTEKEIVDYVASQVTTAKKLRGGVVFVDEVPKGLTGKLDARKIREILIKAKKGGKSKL
Sequence of Thyrotropin receptor (Homo sapiens) (P16473 whole entry, looked up): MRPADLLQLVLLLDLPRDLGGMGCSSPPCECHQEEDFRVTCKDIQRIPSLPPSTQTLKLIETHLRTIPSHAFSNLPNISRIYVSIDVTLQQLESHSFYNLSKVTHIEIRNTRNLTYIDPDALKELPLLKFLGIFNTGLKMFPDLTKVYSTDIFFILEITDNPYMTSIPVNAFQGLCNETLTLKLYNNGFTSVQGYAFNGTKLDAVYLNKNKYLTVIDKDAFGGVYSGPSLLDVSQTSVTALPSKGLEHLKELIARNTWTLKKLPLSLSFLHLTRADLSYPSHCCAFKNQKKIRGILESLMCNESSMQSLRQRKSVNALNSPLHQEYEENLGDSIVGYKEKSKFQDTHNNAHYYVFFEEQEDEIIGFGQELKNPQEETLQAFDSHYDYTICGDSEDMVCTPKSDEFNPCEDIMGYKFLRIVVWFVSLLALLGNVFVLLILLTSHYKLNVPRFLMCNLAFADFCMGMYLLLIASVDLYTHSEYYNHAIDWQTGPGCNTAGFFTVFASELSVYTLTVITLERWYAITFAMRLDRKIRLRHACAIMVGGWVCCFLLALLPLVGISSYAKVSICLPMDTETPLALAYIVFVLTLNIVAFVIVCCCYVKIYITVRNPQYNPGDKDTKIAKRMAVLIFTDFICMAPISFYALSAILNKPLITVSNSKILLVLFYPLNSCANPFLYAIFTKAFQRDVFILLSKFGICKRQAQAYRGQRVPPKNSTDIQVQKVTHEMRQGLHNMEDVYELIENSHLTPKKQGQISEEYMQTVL
Sequence of Nuclear receptor subfamily 1 group I member 3 (Homo sapiens) (Q14994 whole entry, looked up): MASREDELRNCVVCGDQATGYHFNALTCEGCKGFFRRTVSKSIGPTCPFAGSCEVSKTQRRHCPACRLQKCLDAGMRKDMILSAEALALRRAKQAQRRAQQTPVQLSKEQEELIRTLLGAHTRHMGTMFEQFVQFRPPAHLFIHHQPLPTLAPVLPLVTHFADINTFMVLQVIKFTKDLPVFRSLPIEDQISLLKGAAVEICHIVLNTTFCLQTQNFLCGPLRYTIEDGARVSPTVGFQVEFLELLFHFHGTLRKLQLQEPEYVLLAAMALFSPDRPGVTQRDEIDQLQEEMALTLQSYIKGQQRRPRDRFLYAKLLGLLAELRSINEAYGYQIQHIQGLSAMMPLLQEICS

As for `NC(=O)CC[C@@H]1NC(=O)[C@H](Cc2ccccc2)NC(=O)[C@H](Cc2ccc(O)cc2)NC(=O)CCSSC[C@@H](C(=O)N2CCC[C@H]2C(=O)N[C@@H](CCCN=C(N)N)C(=O)NCC(N)=O)NC(=O)[C@H](CC(N)=O)NC1=O`, the Potency entry in assay [1], in assay [2], in assay [3], in assay [4], in assay [5] and in assay [6] was “inactive” throughout. Further, in assay [7], the Potency result was “inactive”.

`CC(C)(C)C(=O)OCOC(=O)C1N2C(=O)CC2S(=O)(=O)C1(C)C` (stereo not drawn): the Potency result in assay [1], in [2], in assay [3], in assay [4], in assay [6] and in assay [7] was “inactive” each time.

Consider `Cc1ccc2oc(CN(Cc3ccccc3)C(=O)Nc3c(F)cc(F)cc3F)c(-c3ccc(Cl)cc3)c2c1`, for which the Potency result in assay [1], in [2], in assay [3], in [4], in assay [6] and in assay [8] was “inactive” throughout. Besides, the Potency entry in assay [7] was “inactive”.

On to `N=C1C=CC(=C(c2ccc(N)cc2)c2ccc(N)cc2)C=C1`, for which the Potency is 21.7 µM (active) in [1]; 20 µM (active) in [2]; 34.4 µM (active) in [3]; 27.3 µM (active) in assay [4]; 3.44 µM (active) in assay [10]. Further, the Potency entry in assay [9] and in assay [8] was “inactive” each time.

On to `CN(C)[C@@H]1C(=O)C(C(N)=O)=C(O)[C@@]2(O)C(=O)C3=C(O)c4c(O)ccc(Cl)c4[C@@H](O)[C@H]3C[C@@H]12`, for which the Potency entry in assay [1], in [2], in assay [3], in [4], in assay [6] and in assay [8] was “inactive” throughout. The Potency entry in [7] is “inactive”.

Turning to `CSc1ccc(C(=O)c2[nH]c(=O)[nH]c2C)cc1`, the Potency result in assay [1], in assay [2], in assay [3], in assay [4], in [9] and in assay [6] was “inactive” in each case.

Consider `CCN(Cc1cccnc1)C(=O)c1cccc(Cl)c1[C@]1(C)C(=O)N(Cc2ccc(OC)cc2OC)c2ccc(Cl)cc21`, for which the Potency in [1] is 28.6 µM (active). Moreover, the Potency entry in assay [2], in [4], in [5] and in assay [9] was “inactive” each time.

For the compound `CCCCCCCC/C=C/CCCCCCCC1=NCCN1CCO`, the Potency in [1] was 54.5 µM (active); in assay [4], 68.6 µM (active); in assay [5] it was 61.1 µM (active). For the same compound, the Potency entry in [2], in [9] and in assay [8] was “inactive” throughout.

`O=C1C=CC(=O)N1c1ccc(Cc2ccc(N3C(=O)C=CC3=O)cc2)cc1`: the Potency in assay [1] is 30.6 µM (active); in assay [2] it was 15.9 µM (active); in [3], 54.5 µM (active); in assay [5], 27.3 µM (active); in [6], 27.3 µM (active). Besides, in assay [9], the Potency entry is “inactive”.

Consider `CCCCCCCCCOC(=O)c1ccc(O)cc1`, for which the results for the Potency in [1] and in assay [2] were 53.7 µM (active) and 70 µM (active), respectively. The Potency entry in assay [3], in assay [5], in assay [9] and in assay [10] was “inactive” throughout.

As for `CCOC(=O)O[C@H](C)OC(=O)c1ccc2c(c1)cc(C(=O)NC1CCN(C(C)C)CC1)n2Cc1cc(-c2ccc(Cl)s2)on1`, the Potency in [1] is 28.6 µM (active); in [4] it was 64.1 µM (active); in assay [5], 64.1 µM (active); in assay [6], 22.7 µM (active). The Potency result in [2] and in [9] was “inactive” in each case.

With `[O-][n+]1ccccc1SSc1cccc[n+]1[O-]`, the Potency in assay [1] is 0.366 µM (active); in [2] it was 0.425 µM (active); in assay [3], 0.92 µM (active); in [4] it was 0.206 µM (active); in [10], 1.64 µM (active). The activation in [8] is -33.7% [at 19 µM]; in assay [7] it was 15.2% [at 19 µM].

On to `O=C1CCCCCN1SSN1CCCCCC1=O`, for which the Potency result in assay [1], in [2], in [3], in [9], in assay [6] and in assay [8] was “inactive” in each case. Further, the Potency result in [7] is “inactive”. Also, the Potency in [5] was 27.3 µM (active).

For `CC(=O)N1CCN(c2ccc(OC[C@H]3CO[C@](Cn4ccnc4)(c4ccc(Cl)cc4Cl)O3)cc2)CC1`, the Potency was 27.3 µM (active) in assay [1], 48.6 µM (active) in assay [4], 24.3 µM (active) in assay [6] and 27.3 µM (active) in assay [10]. Further, the Potency entry in [2], in assay [5] and in assay [8] was “inactive” throughout.

Regarding `O=[N+]([O-])c1ccccc1Nc1ccccc1`, the Potency entry in assay [1], in [2], in [4], in assay [5], in [6] and in assay [7] was “inactive” in each case.

As for `O=S1(=O)CC(Cl)(Cl)C(Cl)(Cl)C1`, the Potency is 15.4 µM (active) in assay [1]; 8.63 µM (active) in [4]; 9.69 µM (active) in assay [6]; 13.7 µM (active) in [10]; 4.86 µM (active) in assay [7]. In addition, the Potency result in assay [2] and in assay [8] was “inactive” each time.

Consider `Cc1cc(O)c(C(C)(C)C)cc1C(C)(C)C`, for which the Potency is 54.5 µM (active) in assay [1], 61.1 µM (active) in assay [3] and 48.6 µM (active) in [6]. Further, the Potency entry in assay [2], in [9] and in [8] was “inactive” each time.

On to `CCCN(CCC)c1c([N+](=O)[O-])cc(C(F)(F)F)c(N)c1[N+](=O)[O-]`, for which the Potency in assay [1] is 48.4 µM (active); in [4] it was 68.4 µM (active); in assay [9], 13.6 µM (active); in [6], 43.1 µM (active); in assay [10], 38.5 µM (active); in assay [7], 6.09 µM (active). The Potency result in assay [2] and in [8] was “inactive” in each case.
